Most compounds without a hit are left out; they make up all but 10% or so of the library.
JMJD2A Tudor inh = qHTS Assay for Inhibitors of JMJD2A-Tudor Domain; AlphaScreen JMJD2A-Tudor / H3K4me3 peptide binding; Potency, µM (series often up to 114 µM), hits mostly inhibitors; Lysine-specific demethylase 4A (Homo sapiens), O75164; AID 504339, 2011; hit rate 4.4% among 390,000; further: nearly all actives have a fitted effect of over 50% in size
CtBP-E1A blk = qHTS Assay for Inhibitors of the CtBP/E1A Interaction; CtBP / adenovirus E1A interaction (AlphaScreen); AlphaScreen GST-E1A/His-CtBP binding, 1536-well; hits give low values; hit rate 0.49% among 340,000; activity change, % (test concentration not listed); in the data active means activity change below about -65%; inconclusive means mostly about -30% to -63%
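AlphaScreen with 125 nM GST-E1A and 125 nM His-CtBP (5X stocks) in Tris pH 8.0, 300 mM NaCl, BSA, Tween 20, TCEP. Compounds preincubated 2 h at 37 deg C, then glutathione donor/nickel acceptor beads added for 1 h at 37 deg C in dark.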
BAZ2B inh = qHTS Assay for Inhibitors of BAZ2B. Bromodomain adjacent to zinc finger domain protein 2B (Homo sapiens), Q9UIF8. AlphaScreen BAZ2B-H3K14Ac peptide displacement. Potency, µM (doses to about 114 µM), most hits filed as inhibitors. hit rate 4.4% among 360,000; further: nearly all actives have a fitted effect of over 60% in size
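Multi-concentration screen (max 110 uM) measuring displacement of acetylated histone H3 peptide from BAZ2B by AlphaScreen, using 50 nM protein, 50 nM peptide and 10 ug/mL streptavidin donor plus Ni-chelate acceptor beads.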
HP1b chromo inh = HTS for Inhibitors of HP1-beta Chromodomain Interactions with Methylated Histone Tails; Chromobox protein homolog 1 (Homo sapiens), P83916; AlphaScreen HP1-beta / biotin-H3K9me3 peptide binding; Potency, µM (doses to about 114 µM), most hits filed as inhibitors; hit rate 0.56% among 390,000; AID 540317, 2011; further: nearly all actives have a fitted effect of over 70% in size
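HP1-beta protein (50 nM final) preincubated 30 min at room temperature with biotinylated H3(1-18)K9me3 peptide (50 nM) in PBS pH 7.4, 0.01% Tween-20, then compound added for 30 min. AlphaScreen streptavidin donor/nickel chelate acceptor beads (10 ug/mL final), 30 min dark, luminescence read.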
Six1-Eya2 blk = qHTS Assay for Inhibitors of the Six1/Eya2 Interaction | activity change, % (concentration not given with the values) | hit rate 0.56% among 360,000 | AlphaScreen GST-Six1/His-Eya2 binding, biochemical; hits give low values | AID 651725, 2012 | Homeobox protein SIX1 (Homo sapiens) + Protein phosphatase EYA2 (Homo sapiens), …; in the data active means activity change below about -65%; inconclusive means mostly about -30% to -63%
Target sequence (O00167 whole entry, looked up): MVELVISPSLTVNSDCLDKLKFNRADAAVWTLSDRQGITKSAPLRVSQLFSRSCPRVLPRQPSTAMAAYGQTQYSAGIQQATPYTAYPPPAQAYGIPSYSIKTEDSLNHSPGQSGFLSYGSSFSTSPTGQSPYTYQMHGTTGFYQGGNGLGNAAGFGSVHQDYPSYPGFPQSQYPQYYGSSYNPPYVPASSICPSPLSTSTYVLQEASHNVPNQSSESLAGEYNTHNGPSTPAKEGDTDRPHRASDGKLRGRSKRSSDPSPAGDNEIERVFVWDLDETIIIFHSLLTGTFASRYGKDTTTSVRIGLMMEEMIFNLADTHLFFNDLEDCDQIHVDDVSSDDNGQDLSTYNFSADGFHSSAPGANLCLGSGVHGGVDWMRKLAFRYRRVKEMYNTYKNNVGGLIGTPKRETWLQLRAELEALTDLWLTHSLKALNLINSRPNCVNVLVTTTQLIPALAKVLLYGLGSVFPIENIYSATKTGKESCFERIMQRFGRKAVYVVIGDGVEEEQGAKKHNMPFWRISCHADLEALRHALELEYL
Target sequence (Q15475 whole entry, looked up): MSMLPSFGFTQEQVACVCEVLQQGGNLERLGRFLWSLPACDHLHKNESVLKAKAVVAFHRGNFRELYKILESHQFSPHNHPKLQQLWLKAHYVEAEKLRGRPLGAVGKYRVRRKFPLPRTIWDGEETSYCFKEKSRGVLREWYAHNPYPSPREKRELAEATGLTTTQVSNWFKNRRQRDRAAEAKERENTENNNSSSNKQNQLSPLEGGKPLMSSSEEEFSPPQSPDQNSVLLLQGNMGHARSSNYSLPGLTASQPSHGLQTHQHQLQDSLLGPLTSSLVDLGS
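Compounds are tested against tagged Six1 and Eya2 proteins bridged by glutathione donor and nickel acceptor beads; after a one-hour incubation at 37 °C without light, AlphaScreen emission is recorded.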
G9a inh = qHTS Assay for Inhibitors of Histone Lysine Methyltransferase G9a. G9a H3K9 monomethylation, AlphaScreen, 2 h. Potency, µM (highest dose often 102 µM), most hits filed as inhibitors. hit rate 8.8% among 350,000; further: nearly all actives have a fitted effect of over 75% in size
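G9a (20 nM) was preincubated 15 min with compound, then reacted 2 h at room temperature with 500 nM biotin-H3K9 peptide and 20 µM SAM. Monomethyl-H3K9 detected by AlphaScreen using anti-H3K9me1 antibody.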
A number is an active result; . = inactive; ? = inconclusive; / = no result given; [ ] = another dose, or the depositor's remark. Unless noted, the call rests on the fitted dose curve; in most records, active means well fitted inhibition curve with a large enough effect; inconclusive means small, poorly fitted or top-dose-only effect; inactive means no such curve, though single readings can be large or run the other way.

SMILES	JMJD2A Tudor inh	CtBP-E1A blk	BAZ2B inh	HP1b chromo inh	Six1-Eya2 blk	G9a inh
CCc1ccccc1NC(=O)CCCSc1nc(-c2ccco2)cc(C(F)(F)F)n1	.	/	.	.	/	.
CCCCCCC(=O)NCC(=O)OCC(=O)c1ccccc1	.[11.4 µM]	.	.	.	.	25.1µM
CC1(C(=O)NS(=O)(=O)c2ccc(Br)cc2)CCN1C(=O)C/C=C/c1ccccc1 (stereo unspecified)	/	.	/	/	.	/
COc1cc(OC)cc(C(=O)Oc2ccc(/C=N/Nc3nc4ccccc4s3)cc2OC)c1	.	.	.	.	.	28µM
COC(=O)[C@@]1(Cc2ccc(OC)cc2)[C@H]2c3cc(C(=O)N4CCCC4)n(CCO)c3C[C@H]2CN1C(=O)c1ccccc1	.	.	.	.	.	50.1µM
O=C(CCN1CCN(c2ccccn2)CC1)Nc1ccc(F)cc1	.	.	.	.	.	.
CCOC(=O)CC(NC(=O)c1cc2cccc(OC)c2oc1=O)c1cccc([N+](=O)[O-])c1 (stereo unspecified)	?	.	.	.	.	31.6µM
COc1ccc(CCNC(=O)c2cc3cc(Cl)ccc3nc2N)cc1OC	/	.	/	/	.	/
COCCCn1c(SCC(=O)NCc2ccco2)nc2sc3c(c2c1=O)CCC3	.	.	.	.	.	50µM
COC(=O)c1cc(S(=O)(=O)Nc2cccc(-c3cnco3)c2)oc1C	.	.	.	.	.	.
COc1cc2ccccc2cc1C(=O)N(CCN(C)C)c1nc2ccc(Br)cc2s1	?	.	?	?	?	25.1µM
O=C(c1ccc(S(=O)(=O)Nc2ccccc2F)cc1)N1CCN(c2ccccc2O)CC1	32µM	.	.	.	.	?
CC1(c2ccc(Cl)cc2)NC(=O)N(CC(=O)N2CCN(S(=O)(=O)c3ccccc3)CC2)C1=O (stereo unspecified)	.	.	.	.	.	?
COc1[nH]c(/N=C/c2ccco2)c(C#N)c1C#N	31.6µM	/	/	22.4µM	/	/
CCCN(CCC)C(=O)Cn1c(=O)n(-c2ccc(OC)cc2OC)c(=O)c2c3c(sc21)CCC3	.	/	.	.	/	.
COc1ccccc1N1CCN(S(=O)(=O)c2ccc(-c3ccno3)cc2OC)CC1	.	/	?	.	/	.
CCN1C(=O)/C(=C/N2CCc3ccccc3C2)SC1=S	.	.	.	.	.	/
COC(=O)[C@@]1(Cc2ccc(OC)cc2)[C@H]2c3cc(C(=O)N4CCCC4)n(CCc4ccc(OC)c(Br)c4)c3C[C@H]2CN1C(=O)c1ccccc1	/	.	/	/	.	/
CN1C(=O)c2oc3ccccc3c(=O)c2C1c1ccccn1 (stereo unspecified)	32µM	.	?	.	.	28µM
Nc1ccccc1Nc1ccccc1	45µM	?	45µM	?	?	/
CCOCCCNC(=O)c1c[nH]c2ccc(OCC)cc2c1=O	.[11.4 µM]	.	.	.	.	.
CCN(CC)S(=O)(=O)c1ccc(OC)c(NC(=O)Cc2cccs2)c1	50µM	.	50µM	?	.	?
CC(C)=CC(=O)OCC(=O)NC1CCCc2ccccc21 (stereo unspecified)	.	.	.	.	.	.
Cc1ccc(N2CCC(N3CCN(C)C(CCO)C3)CC2)cc1 (stereo unspecified)	.	.	.	.	.	?
CCCOc1cccc(-c2nn(-c3ccccc3)cc2/C=C(\C#N)C(=O)NCCCn2ccnc2)c1	45µM	.	?	?	.	.
SMILES	JMJD2A Tudor inh	CtBP-E1A blk	BAZ2B inh	HP1b chromo inh	Six1-Eya2 blk	G9a inh
COc1ccc(N2CCN(c3oc(/C=C/c4ccccc4OC)nc3C#N)CC2)cc1	?	/	3.2µM	?	/	?
O=C(O)c1ncn(Cc2ccc(Br)cc2)c1C(=O)O	.	.	31.6µM	.	.	3.98µM
CC(=O)Nc1ccc(S(=O)(=O)Nc2ccc(C(=O)NCC(=O)O)cc2)cc1	.	.	.	.	.	20µM
CCCCCCC1(C)NC(=O)N(C(C)C(=O)Nc2ccc(N3CCOCC3)cc2)C1=O (stereo unspecified)	.	/	.	.	.	.[12.7 µM]
O=C(NCCCN1CCOCC1)c1ccc2c(=O)n(Cc3cccc(Br)c3)c(=S)[nH]c2c1	?	.	.	?	.	35µM
Cc1cc(Cl)ccc1NNC(N)=S	.	.	.	.	.	20µM
CN(Cc1ccco1)c1ncncc1-c1ccccc1Cl	/	/	/	/	/	.[0.501 µM]
Cn1c(=O)c2cc(S(=O)(=O)NC(C(=O)NC3CCCCC3)c3ccccc3)ccc2n(C)c1=O (stereo unspecified)	.	.	.	.	.	.
Cc1ccc(Cl)cc1Nc1nc2ccccc2n2c(C)nnc12	.	/	.	.	/	.
COc1ccc(OCC(O)CNS(=O)(=O)c2cccs2)cc1 (stereo unspecified)	.	.	.	.	.	.[0.501 µM]
Cc1ccccc1-c1nc(CS(=O)CC(=O)NC2CCCC2)c(C)o1 (stereo unspecified)	.	/	.	.	.	79µM
N#Cc1c(NC(=O)CCC(=O)O)sc2c1CCCCC2	44.7µM	.	?	?	.	44.7µM
O=C1[C@@H]2[C@H](Cc3ccc(O)cc3)N[C@]3(C(=O)Nc4ccccc43)[C@@H]2C(=O)N1c1ccc(F)cc1	/	/	.	/	/	?
O=S(=O)(O)c1cccc2c(N=Nc3ccc(O)c4ncccc34)cccc12	25µM	-92	22µM	22µM	.	10µM
O=C(COC(=O)/C=C/c1cccc([N+](=O)[O-])c1)NCc1ccco1	.	/	71µM	.	.	.
CC(=O)Nc1ccc(SCC(=O)Nc2ccccc2-c2ccccc2)cc1	.	.	?	.	.	.
CCOc1ccc(OCCOCCN2CCc3ccccc3C2)cc1	2.8µM	.	56µM	?	.	/
CCOC(=O)C1=C(C)N=c2s/c(=C/c3cccc([N+](=O)[O-])c3O)c(=O)n2C1c1ccc(OC)cc1OC (stereo unspecified)	11µM	?	5µM	7.1µM	.	7.1µM
CCCCCCc1ccc(C(=O)CCN(C)C)cc1	.	/	/	/	/	/
CCN(C(=O)CSc1nnc(Nc2ccccc2C)s1)C1CCS(=O)(=O)C1 (stereo unspecified)	.	.	.	.	.	50µM
Fc1ccccc1CSc1ccc(-c2ccco2)nn1	.	.	.	.	.	40µM
COC(=O)c1ccc(NC(=O)c2c(NCc3ccc(C)o3)sc3c2CCCC3)cc1	?	/	.	.	/	?
O=[N+]([O-])c1ccc(-c2c[nH]c(=S)[nH]2)cc1	?	.	.	?	.	2µM
